Measured values: PubChem BioAssay (EPA / NIEHS)
Results filed as inconclusive are left out. The source holds several records for some structures; these can differ, active in one and inactive in another. Active and inactive are the calls of the source. How the source made its calls: active means hit-call score of the fitted dose curve at least 0.9, where 1 is the maximum; inconclusive means response in the unintended direction; inactive means score below 0.9.

read-out: xenobiotic metabolism (CYP1A1), CYP1A1 (gene 1543); test: CLD_CYP1A1_24hr: CellzDirect (CLD) Gene Expression Assay for xenobiotic metabolism (CYP1A1) at 24 hours (AID 2283673)
Procedure: CLD_24hr is a cell-based, multiplexed-readout assay that uses hepatocyte, a human liver primary cell, with measurements taken at 24 hours after chemical dosing in a 96-well plate.CLD_CYP1A1_24hr is one of 16 assay component(s) measured or calculated from the CLD_24hr assay. It is designed to make measurements of mRNA induction, a form of inducible reporter, as detected with chemiluminescence signals by Quantitative Nuclease Protection Assay (qNPA) technology.Data from the assay component CLD_CYP1A1_24hr was analyzed at the endpoint, CLD_CYP1A1_24hr, in the positive analysis fitting direction relative to DMSO as the negative control and baseline of activity. Using a type of inducible reporter, gain-of-signal activity can be used to understand changes in the reporter gene as they relate to the gene CYP1A1. Furthermore, this assay endpoint can be referred to as a primary readout. To generalize the intended target to other relatable targets, this assay endpoint is annotated to the cyp intended target family, where subfamily is xenobiotic metabolism.
Human hepatocyte cultures were treated daily for two consecutive days with fresh dosing solutions containing appropriate concentrations of the 320 ToxCast chemicals (chemical identities were blinded to CellzDirect and other ToxCast collaborators), vehicle control (0.2% DMSO), and positive control inducers as summarized in Table 1. Due to the large number of treatment groups and chemicals examined, the ToxCast chemicals were divided into two groups (spanning two independent cultures of hepatocytes from separate donor preparations (Hu778: ToxCast plates 1 and 2; Hu776: ToxCast plates 3 and 4). Each preparation of human hepatocyte cultures was treated with respective vehicle control, medium only control, set of six positive controls/reference chemicals for the five hepatic receptor pathways, and a subset of eight of the ToxCast chemicals (indoxacarb, pyrithiobac-sodium, norflurazon, cyhalofop-butyl, methomyl, thiram, acetochlor, and propiconazole). These replicate data, coupled with internal replicates designed within the blinded ToxCast chemical library, provided additional data to evaluate interindividual differences between hepatocyte preparations and their potential impact on chemical profiles.Cell morphology and integrity were evaluated using phase-contrast microscopy as an indicator of hepatocyte cell health (Tyson & Green, 1987). Cultures for each treatment group (i.e., media, vehicle [0.2% DMSO], positive control inducers [multiple concentrations], and the ToxCast chemicals [multiple concentrations]) were observed and cell morphology was assessed relative to vehicle control cultures at each harvest time point (0, 6, 24, or 48 h). […] Images were evaluated at the conclusion of the study to assess changes in cell integrity and account for the effects of chemical exposure on uncharacteristic changes in concentration-dependent gene expression profiles. The results from these determinations of apparent cytotoxicity were annotated (yes/no) alongside the corresponding qNPA data for reference.At the conclusion of each treatment period, hepatocyte cultures (96-well) were washed with 1 volume of HBSS, lysed by addition of 25 ul ArrayPlate lysis buffer (HTG, Tucson, AZ), and 70 ul/well of Denaturation Oil, denatured by incubation at 95C for 10 min, and frozen at approximately -70C until analysis by nuclease protection assay (qNPA) (Roberts et al., 2007). For qNPA analysis, cell lysates were thawed at 50C for approximately 30 min, qNPA probes were added, and samples were incubated at 95C for 10 min to begin the detection process by denaturing the target RNA, dissociating the duplexes and secondary structure hybridization. At the conclusion of the hybridization period, S1 nuclease reagent was added to each sample to digest all nonprotected nucleotides at 50C for 60-90 min. […]

SMILES | AC50 | outcome
COC(=O)N(OC)c1ccccc1COc1ccn(-c2ccc(Cl)cc2)n1 | 1.9 µM (active) | –
CC(C)C1(C)N=C(c2nc3ccccc3cc2C(=O)O)NC1=O (stereo not given) | – | inactive
COP(N)(=O)SC (stereo not given) | – | inactive
COc1ccc(C(c2ccc(OC)cc2)C(Cl)(Cl)Cl)cc1 | – | inactive
CCNc1nc(Cl)nc(NCC)n1 | 5.56 µM (active) | –
Cc1c(F)c(F)c(COC(=O)C2C(/C=C(\Cl)C(F)(F)F)C2(C)C)c(F)c1F (stereo not given) | – | inactive
CCc1nn(C)c(C(=O)NCc2ccc(C(C)(C)C)cc2)c1Cl | 7.44 µM (active) | –
CS/C(C)=N/OC(=O)N(C)SN(C)C(=O)O/N=C(\C)SC | – | inactive
CCCCOC(=O)c1ccccc1C(=O)OCCCC | 4.22 µM (active) | inactive
COC(=O)c1ccccc1C(=O)OC | – | inactive
OC(c1ccc(Cl)cc1)(c1cncnc1)c1ccccc1Cl (stereo not given) | 7.86 µM (active) | –
CCNc1nc(Cl)nc(NC(C)C)n1 | 4.27 µM (active) | –
COC(=O)C(C)Oc1ccc(Oc2ccc(Cl)cc2Cl)cc1 (stereo not given) | – | inactive
N#Cc1cc(Br)c(O)c(Br)c1 | 20 µM (active) | –
N#Cc1nn(-c2c(Cl)cc(C(F)(F)F)cc2Cl)c(N)c1S(=O)C(F)(F)F (stereo not given) | – | inactive
Cc1ccc(-c2c(Cl)nc(C#N)n2S(=O)(=O)N(C)C)cc1 | 8.2 µM (active) | –
CCON=C(CC)C1=C(O)CC(c2c(C)cc(C)cc2C)CC1=O (stereo not given) | – | inactive
CC1=C(C(=O)Nc2ccccc2)SCCO1 | 20 µM (active) | –
COP(=S)(OC)Oc1nc(Cl)c(Cl)cc1Cl | 3.97 µM (active) | –

SMILES | AC50 | outcome
Fc1ccc(Oc2ccnc3cc(Cl)cc(Cl)c23)cc1 | 2.49 µM (active) | –
CCCCC(CC)COC(=O)c1ccccc1C(=O)OCC(CC)CCCC (stereo not given) | – | inactive
CCOc1cc(Oc2ccc(C(F)(F)F)cc2Cl)ccc1[N+](=O)[O-] | 4.84 µM (active) | –
COc1nc(NC(C)C)nc(NC(C)C)n1 | 3.47 µM (active) | –
C=CCC1=C(C)C(OC(=O)C2C(C=C(C)C)C2(C)C)CC1=O (stereo not given) | – | inactive
COc1nc(C)nc(NC(=O)NS(=O)(=O)c2ccccc2CCC(F)(F)F)n1 | 20 µM (active) | inactive
C#CCOS(=O)OC1CCCCC1Oc1ccc(C(C)(C)C)cc1 (stereo not given) | 20 µM (active) | –
CC(C)(C)c1ccc(CSc2cnn(C(C)(C)C)c(=O)c2Cl)cc1 | 20 µM (active) | –
CC1COC(Cn2cncn2)(c2ccc(Oc3ccc(Cl)cc3)cc2Cl)O1 (stereo not given) | 1.94 µM (active) | –
C=CCC1=C(C)[C@@H](OC(=O)[C@@H]2[C@@H](C=C(C)C)C2(C)C)CC1=O | – | inactive
CCCC1COC(Cn2cncn2)(c2ccc(Cl)cc2Cl)O1 (stereo not given) | 6.46 µM (active) | –
Oc1ccccc1-c1ccccc1 | 35.9 µM (active) | –
COc1nc(C)nc(NC(=O)NS(=O)(=O)c2ccccc2Cl)n1 | – | inactive
CC(C)Oc1cc(-n2nc(C(C)(C)C)oc2=O)c(Cl)cc1Cl | 4.05 µM (active) | –
O=C(Nc1ccccc1)Nc1ccnc(Cl)c1 | 10.4 µM (active) | –
CCCCNC(=O)OCC#CI | – | inactive
CNC(=S)S | – | inactive
O=C(O)c1nc(Cl)ccc1Cl | 7.87 µM (active) | –
CCCCNC(=O)n1c(NC(=O)OC)nc2ccccc21 | 20 µM (active) | –
